Compound activity as filed in PubChem BioAssay.
This is one part of a sample in which hits are shown more often than they occur.
IL1B secr inh – inflammasome signaling inhibition, IL-1 beta readout | THP-1 LPS/ATP IL-1B secretion, AlphaLISA, 16 h; stronger effect = lower value | 4.7% of 360,000 active | activity change, % at 57.5 µM; in the data active means activity change below about -50%; inconclusive means mostly about -30% to -49%
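Secreted IL-1B measured by AlphaLISA bead assay after 16 h compound exposure of THP-1 cells; compounds (final up to 57.5 uM) added 1 h before LPS (250 ng/mL) and ATP (1.25 mM) stimulation; lower signal means less secretion.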
HT1080 IDH1KD tx – toxicity to HT-1080 IDH1 knockdown cells (counter line). HT-1080 IDH1 knockdown viability, ATP luminescence, 48 h. Potency, µM (series often up to 46.1 µM), most hits filed as cytotoxic. 2% of 360,000 active
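Knockdown cells (IDH1KD HT-1080) received compounds 2 h after plating at 750 cells/well and were kept 48 h at 37 °C in 5% FBS RPMI. A CellTiter-Glo luminescence read gave % activity for curve fitting.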
TDP1 cell CPT – growth inhibition of DT40 Tdp1-/-;hTDP1 cells with camptothecin (screen for TDP1 inhibitors). chicken DT40 Tdp1-/-;hTDP1 cells + 20 nM CPT, ATP luminescence, 48 h. 12% of 420,000 active. Potency, µM (highest dose often 46.2 µM), most hits filed as inhibitors; further: nearly all actives have a fitted effect of over 55% in size
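Cell growth measured by CellTiter-Glo luminescence after a minimum 48 h, 37 C compound exposure with 20 nM CPT in Tdp1-knockout DT40 cells stably expressing hTDP1, seeded 400/well; qHTS titration format.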
HT1080-NT tox – kills 2HG-producing HT-1080-NT fibrosarcoma cells. HT-1080-NT fibrosarcoma viability, CellTiter-Glo ATP luminescence, 48 h. Potency, µM (doses to about 46.1 µM), actives largely listed as cytotoxic. 1.6% of 360,000 active. AID 686970;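 further: NT is the 2HG producing partner of a matched IDH1 knockdown line; nearly all actives have a fitted effect of over 55% in size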
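HT-1080-NT fibrosarcoma cells (2HG-overproducing), 750 cells/well in RPMI with 5% FBS, dosed after 2 h and incubated 48 h at 37C. CellTiter-Glo luminescence normalized to DMSO and no-cell wells; concentration-response curves fitted and classed.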
ALOX12 inh – blocks human arachidonate 12S-lipoxygenase; Potency, µM (titrated, usually from 108 µM), actives largely listed as inhibitors; P18054; purified 12hLO, xylenol orange hydroperoxide absorbance; 1.1% of 580,000 active; AID 1671190
Target sequence (P18054 whole entry, looked up): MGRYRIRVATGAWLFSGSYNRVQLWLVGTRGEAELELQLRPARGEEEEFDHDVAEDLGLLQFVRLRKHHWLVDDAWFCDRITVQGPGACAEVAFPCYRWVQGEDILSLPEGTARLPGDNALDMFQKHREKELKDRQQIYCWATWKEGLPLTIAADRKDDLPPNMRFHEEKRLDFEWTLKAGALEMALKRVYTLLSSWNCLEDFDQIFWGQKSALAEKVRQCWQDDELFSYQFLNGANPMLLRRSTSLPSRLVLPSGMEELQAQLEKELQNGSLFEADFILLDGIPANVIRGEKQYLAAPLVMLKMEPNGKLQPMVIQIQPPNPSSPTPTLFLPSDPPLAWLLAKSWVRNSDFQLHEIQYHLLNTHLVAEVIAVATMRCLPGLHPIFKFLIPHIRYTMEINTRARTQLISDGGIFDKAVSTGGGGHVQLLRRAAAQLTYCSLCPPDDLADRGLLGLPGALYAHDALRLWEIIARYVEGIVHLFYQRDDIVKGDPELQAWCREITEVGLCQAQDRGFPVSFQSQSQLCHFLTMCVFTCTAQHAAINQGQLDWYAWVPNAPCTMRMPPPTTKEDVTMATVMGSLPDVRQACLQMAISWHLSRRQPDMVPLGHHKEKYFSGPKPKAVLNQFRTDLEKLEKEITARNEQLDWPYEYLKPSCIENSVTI
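Purified human 12hLO (150 nM final) in 25 mM Hepes, 0.01% Triton X-100, pH 7.0 was preincubated 15 min at room temperature with compound. Then 40 uM arachidonic acid was added, 30 min. Hydroperoxide was read by Fe-XO absorbance ratio 573/405 nm.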
DT40 TDP1 no CPT – qHTS for Inhibitors of human tyrosyl-DNA phosphodiesterase 1 (TDP1): qHTS in cells in absence of CPT; DT40 Tdp1-/- hTDP1 cells, no CPT, ATP luminescence, 48 h; Potency, µM (titrated, usually from 46.2 µM), hits mostly inhibitors; 15% of 420,000 active; AID 686978, 2013; further: nearly all actives have a fitted effect of over 55% in size
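No-CPT arm: Tdp1-/-;hTDP1 DT40 cells (400/well) plus compounds, incubated ≥48 hr at 37 °C. Readout CellTiter-Glo luminescence.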
Hits are given with their value; – = inactive; ? = inconclusive; · = no result given. Unless noted, the call rests on the fitted dose curve; in most records, active means well fitted curve in the direction sought with a large enough effect; inconclusive means small, poorly fitted or top-dose-only effect, or another doubt; inactive means no such curve, though single readings can be large; an effect the other way counts as inactive or inconclusive.

SMILES	IL1B secr inh	HT1080 IDH1KD tx	TDP1 cell CPT	HT1080-NT tox	ALOX12 inh	DT40 TDP1 no CPT
CC(CC(=O)O)CC(=O)NCCN1CCCCC1 (stereo not drawn)	·	·	·	·	–	·
COc1cccc(-c2cccc(NC(=O)C3CCN(Cc4cccc(C)n4)CC3)c2)c1	–	–	–	–	–	–
CC(=O)NC(C)(c1ccccc1)c1nc(-c2ccc(S(C)(=O)=O)cc2)cs1 (stereo not drawn)	–	–	?	–	–	–
C/C(=N\NC(=S)NCc1ccccc1)c1ccc(C(C)(C)C)cc1	–	?	18µM	–	35µM	23µM
O=c1c2ccccc2nc(/C=C/c2cccnc2)n1CCc1ccccc1	-70.6	?	14.6µM	?	–	13µM
CCOc1ccc(C=O)c2ccccc12	·	·	·	·	–	·
NS(=O)(=O)c1cc(C(=O)OCC(=O)Nc2ccccc2[N+](=O)[O-])ccc1Cl	–	–	–	–	–	–
Cc1ccc(OCC(=O)N2CCC(Cc3ccccc3)CC2)c([N+](=O)[O-])n1	–	–	?	–	–	?
COc1ccc(Cl)cc1C(Nc1cccnc1)c1ccc2cccnc2c1O (stereo not drawn)	-66	10µM	?	?	?	?
Cc1nnc(C)n1/N=C/c1cc(Br)cc(Br)c1O	–	?	–	?	?	–
Cc1ccccc1N/N=C/c1sc(=O)n(Cc2cccc(C(=O)O)c2)c1Cl	–	?	?	?	?	21µM
Cc1ccc(N(CCC(=O)NCC2CCCO2)S(=O)(=O)c2ccccc2)cc1 (stereo not drawn)	·	·	·	·	–	·
CC(=O)c1ccc(N2CCN(C(=O)c3ccc(Cn4c(=S)[nH]c5ccc(N6CCOCC6)cc5c4=O)cc3)CC2)cc1	–	–	3.3µM	–	–	2.6µM
CC(C)C(C)NC(=O)COc1ccc(Sc2ccc(OCC(=O)NC(C)C(C)C)cc2)cc1 (stereo not drawn)	–	–	11.6µM	–	–	8.2µM
O=C(Oc1ccc(Oc2ccccc2)cc1)C1CCCCC1	·	·	·	·	–	·
Cc1nc(-c2ccncc2)nc(NCCNc2ncccc2C(F)(F)F)c1Cl	–	–	11.6µM	–	–	7.31µM
CCCCn1cnc2c1c(=O)n(CC(=O)Nc1ccccc1OC)c(=O)n2CCCC	·	·	·	·	–	·
O=C(COC(=O)c1ccccc1OCC(=O)Nc1ccc(Br)cc1)Nc1ccccc1	–	–	?	–	–	?
Cc1nc(N)nc(Nc2ccc(C#N)cc2)c1Br	–	–	?	–	–	?
COc1ccccc1NC(=O)Nc1ccccc1Br	–	–	18µM	–	–	?
COc1ccccc1-c1cnc2c(Nc3cccc(OC(F)(F)C(F)F)c3)nccn12	–	–	?	–	–	?
CCn1cnnc1CCNC(=O)CC1C(=O)NCCN1Cc1ccccc1 (stereo not drawn)	·	·	·	·	–	·
C=CC(=O)Nc1cccc(N(C)c2ccnc(Nc3ccc(N4CCN(C)CC4)cc3)n2)c1	-100	?	?	–	·	5.2µM
O=C(N/N=C/c1cccc(O)c1)c1ccc(COc2ccccc2Br)cc1	-68	–	?	–	–	?
NC(=O)c1c(NC(=O)Cc2ccccc2)sc2c1CCN(Cc1ccccc1)C2	–	–	12µM	–	–	13µM
SMILES	IL1B secr inh	HT1080 IDH1KD tx	TDP1 cell CPT	HT1080-NT tox	ALOX12 inh	DT40 TDP1 no CPT
Cc1nn(CCC(=O)Nc2cccc(F)c2)c(=O)c(C#N)c1C	·	·	·	·	–	·
CC(=O)N1CCCC(N2CCN(c3cccc(C(F)(F)F)c3)CC2)C1 (stereo not drawn)	–	–	–	–	–	–
COc1ccc(Nc2cccc(CN3CCCC(C)(NC(C)=O)C3)c2)cc1 (stereo not drawn)	·	·	·	·	–	·
Cn1cnc([N+](=O)[O-])c1Oc1ccccc1	?	–	18µM	–	–	?
O=S(=O)(NCc1nc2cccnc2n1Cc1ccc(F)cc1)c1ccc2c(c1)CCCC2	·	·	18.4µM	·	–	?
O=C(O)c1ccccc1-c1ccccc1C(=O)Nc1cccc(-c2nc3ccccc3o2)c1	–	–	–	–	11.2µM	–
